DRD3 antagonist = D3 dopamine receptor (human) antagonism; actives 2.5% (n = 360,000); D3R cells, DiscoveRx beta-arrestin luminescence, antagonist mode; active compounds read low; max response, negative = inhibition, %; in the data active = max response below about -50%; inconclusive = no clear call, values can overlap the other calls; also: % is scaled to controls: 0 for no effect and ±100 for the full control effect
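Cells plated overnight at 1500 cells/well, then exposed to library compounds with dopamine controls for 90 minutes at 37 degrees C. DiscoveRx reagent added for 30–60 minutes at room temperature; luminescence read, quantitative HTS format.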
D1 agonist = activates the human D1 dopamine receptor; P21728; HEK293 T-REx D1 cells, calcium flux, agonist mode; activation, % at 2 µM; actives 1% (n = 360,000); AID 504660; in the data active = activation above about 30%; also: 0% is about no effect
Target sequence (P21728 whole entry, looked up): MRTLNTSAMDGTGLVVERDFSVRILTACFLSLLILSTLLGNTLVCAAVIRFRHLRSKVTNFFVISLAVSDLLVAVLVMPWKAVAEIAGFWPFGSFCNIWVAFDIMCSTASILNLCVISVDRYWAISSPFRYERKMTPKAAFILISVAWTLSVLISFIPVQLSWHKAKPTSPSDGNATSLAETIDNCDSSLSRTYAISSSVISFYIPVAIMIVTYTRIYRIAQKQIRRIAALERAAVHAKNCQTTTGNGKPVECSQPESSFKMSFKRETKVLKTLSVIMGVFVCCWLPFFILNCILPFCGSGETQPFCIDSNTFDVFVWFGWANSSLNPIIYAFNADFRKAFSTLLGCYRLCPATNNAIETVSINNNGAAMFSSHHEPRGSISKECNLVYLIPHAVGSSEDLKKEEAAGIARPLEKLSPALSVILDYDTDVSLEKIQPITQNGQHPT
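Agonism was scored from calcium flux recorded over 180 s (1 read/s) after pintool compound addition, following a 10-cycle baseline. Cells were inducible force-coupled HEK293 TREx D1, plated overnight at 30 C and loaded with no-wash calcium dye.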
DRD3 agonist = activates the human D3 dopamine receptor; P35462; D3R DiscoveRx beta-arrestin cells, luminescence, 90 min; max activation, %; actives 0.58% (n = 410,000); in the data active = max activation above about 30%; also: 0% is about no effect
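Agonist-mode cell screen: cells plated at 1500/well and incubated overnight at 37 °C, then exposed to library compounds for 90 min at 37 °C. Detection reagent was added for 30–60 min at room temperature, and luminescence was read.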
D1 antag = blocks dopamine activation of the human D1 receptor. HEK293 TREx D1 cells, calcium flux, dopamine EC80; active compounds read low. actives 3.2% (n = 360,000). AID 504652. activity change, negative = inhibition, % at 10 µM; in the data active = activity change below about -30%; also: % is scaled to controls: 0 for no effect and ±100 for the full control effect
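Using tetracycline-induced force-coupled D1 Hek293 cells and a calcium dye, signals were followed for 180 s after compound, then for 180 s after EC80 dopamine, to detect inhibitors.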
D1 PAM = enhances dopamine response at the human D1 receptor; AID 504651; potentiation, % at 10 µM; P21728; HEK293 TREx D1 cells, calcium flux, dopamine EC20 potentiation; actives 0.036% (n = 360,000); in the data active = potentiation above about 30%; also: 0% is about no effect
Starred values were filed as active, the others as inactive; ? = inconclusive; . = no result given; ! = repeats disagree. Sampled rows, rich in hits. Any-hit rate of the full collection: about 6%.

SMILES	DRD3 antagonist	D1 agonist	DRD3 agonist	D1 antag	D1 PAM
COc1ccccc1N1CCN(CCCN2CC(=O)N3CCCCC3C2=O)CC1 (stereo not given)	-53*	.	-17	.	.
Cc1ccc(Cl)cc1NC1=C/C(=N\S(=O)(=O)c2cccs2)c2ccccc2C1=O	-108*	1	-36	1	16
CCc1ccc(CN(C(=O)c2nc(SC)ncc2Cl)C2CCS(=O)(=O)C2)cc1 (stereo not given)	.	0	0	-4	-2
COc1cc(CNC2CCCC2)cc(Cl)c1OCc1ccc(F)cc1	59	32*	3	4	-6
ClCCn1c(CCl)nc2ccc(Cl)cc21	-11	.	-5	.	.
CCOC(=O)C1Nc2c(F)cc(C)cc2C2c3ccccc3CC12 (stereo not given)	-54*	.	-16	.	.
CCOC(=O)c1sc2nc(CSc3ccccc3)nc(N3CCCN(C)CC3)c2c1C	-62*	30*	-4	55	-5
O=C1/C(=C\c2ccc(Cl)c(Cl)c2)CN(C(=O)CCN2CCOCC2)C/C1=C/c1ccc(Cl)c(Cl)c1	-79*	.	-21	.	.
CC1(C)CCN2CCC(C)(C)c3c(O)ccc1c32	-14	207*	0	26	-6
CCSc1nnc(-c2ccncc2)o1	-7	2	22	-3	-4
N#C/C(=C\c1ccc(N2CCOCC2)o1)C(=O)NCCc1ccccc1	-4	124*	-15	2	0
CSC(=Nc1ccccc1)N=C(SCc1ccccc1)N(C)C	-84*	.	-13	.	.
COC(=O)c1nc(NC(=O)c2ccccc2Cl)n[nH]1	-60*	-2	6	9	9
COc1cccc(NC(=O)C2CCN(S(=O)(=O)c3ccc(N4CCCC4=O)cc3)CC2)c1	22	.	5	.	.
CC(C)N1CCN(c2ccc(OC[C@H]3CO[C@](Cn4cncn4)(c4ccc(Cl)cc4Cl)O3)cc2)CC1	-23	62*	-53	-44*	2
O=C(Cn1cnc2ccccc2c1=O)Nc1cccc(-c2nnc3n2CCCCC3)c1	-51*	1	-1	-11	-1
O=C(Nc1ccc(F)c(Cl)c1)C1CC(=O)N(Cc2ccccc2)C1 (stereo not given)	2	.	-22	.	.
Cc1noc(C)c1NC(=O)Nc1cccc2c1O[C@H](CN(C)S(=O)(=O)c1cccs1)[C@@H](C)CN([C@H](C)CO)C2=O	15	.	5	.	.
CS(=O)(=O)N1CCc2cc(C(=O)Nc3ccc(Cl)c(C(F)(F)F)c3)ccc21	.	7	-22	-26	1
CC(OC(=O)c1ccc2ncsc2c1)C(=O)N(C)C1CCCCC1 (stereo not given)	-9	5	-1	2	-5
O=C(NCC1CC1)c1csc([C@@H]2O[C@H](CO)[C@H](O)[C@H](O)[C@H]2O)n1	1	.	4	.	.
CCn1c(Cc2ccccc2)nnc1SCC(=O)c1c(N)n(C2CC2)c(=O)[nH]c1=O	1	3	3	1	-4
OC(CN1CCN(c2ccccn2)CC1)Cn1c2ccccc2c2ccccc21 (stereo not given)	0	10	0	-2	-2
Cc1ccc(CN2CCC2(C)C(=O)NC2CCc3ccccc32)cc1 (stereo not given)	16	.	4	.	.
Cc1cccn2c(=O)c(C=NCc3ccccc3)c(NCCO)nc12	-72*	0	-6	8	-3
SMILES	DRD3 antagonist	D1 agonist	DRD3 agonist	D1 antag	D1 PAM
COC(=O)c1ccc(OCC(O)CN2C(=O)c3ccccc3S2(=O)=O)cc1 (stereo not given)	-9	6	5	-40*	-2
Cn1c(CNC(=O)CSc2n[nH]c(-c3ccccc3Cl)n2)nc2ccccc21	.	-1	2	-7	1
CCOC(=O)N1CCC(NCCNC(=O)c2cccs2)CC1	-77*	-1	-8	2	-6
CC(=O)OCC(=O)[C@@]12N=C(C)O[C@@H]1C[C@H]1[C@@H]3CCC4=CC(=O)C=C[C@]4(C)[C@H]3[C@@H](O)C[C@@]12C	.	.	-2	.	.
O=C(CN1CCN(Cc2ccc(Cl)cc2)CC1)N1CCc2ccccc21	?	0	-18	10	-2
COCCNC(=O)CN(C(=O)Cn1nnc2ccccc21)c1cc(C)cc(C)c1	7	0	4	1	-4
COc1ccc(/C(O)=C/c2nc3ccc(C(=O)NCCc4cccc(C)c4)cc3[nH]c2=O)cc1OC	-2	71*	2	-3	-2
